From ChEMBL document CHEMBL2218924, “A broad activity screen in support of a chemogenomic map for kinase signalling research and drug discovery” (Biochem J, 2013) come the findings set out here.

Assay [1] has as its target T1, Cyclin-dependent kinase 5/CDK5 activator 1 (Homo sapiens) (UniProt Q00535+Q15078). The following applies: at 1 µM.
Assay [2] deals with T1, Cyclin-dependent kinase 5/CDK5 activator 1 (Homo sapiens). The settings on record: at 10 µM.
The target is the same in assay [3]. The settings on record: at 1 µM. This is another data set of the same source.
Assay [4] shares this target. The following applies: at 10 µM. This is another data set of the same source.
Assay [5] deals with T2, CDK6/cyclin D3 (Homo sapiens) (UniProt P30281+Q00534). The following applies: at 1 µM.
Assay [6] addresses T2, CDK6/cyclin D3 (Homo sapiens). The following applies: at 10 µM.
In assay [7] the target is T3, Cyclin-dependent kinase 7/ cyclin H (Homo sapiens) (UniProt P51946+P50613). The settings on record: at 1 µM.
For assay [8], the target named is T3, Cyclin-dependent kinase 7/ cyclin H (Homo sapiens). The following applies: at 10 µM.
The target in assay [9] is T4, CDK9/cyclin T1 (Homo sapiens) (UniProt O60563+P50750). The following applies: at 1 µM.
For assay [10], the target named is T4, CDK9/cyclin T1 (Homo sapiens). The settings on record: at 10 µM.
The target in assay [11] is T5, Serine/threonine-protein kinase Chk1 (Homo sapiens) (UniProt O14757).
T5 sequence (whole entry): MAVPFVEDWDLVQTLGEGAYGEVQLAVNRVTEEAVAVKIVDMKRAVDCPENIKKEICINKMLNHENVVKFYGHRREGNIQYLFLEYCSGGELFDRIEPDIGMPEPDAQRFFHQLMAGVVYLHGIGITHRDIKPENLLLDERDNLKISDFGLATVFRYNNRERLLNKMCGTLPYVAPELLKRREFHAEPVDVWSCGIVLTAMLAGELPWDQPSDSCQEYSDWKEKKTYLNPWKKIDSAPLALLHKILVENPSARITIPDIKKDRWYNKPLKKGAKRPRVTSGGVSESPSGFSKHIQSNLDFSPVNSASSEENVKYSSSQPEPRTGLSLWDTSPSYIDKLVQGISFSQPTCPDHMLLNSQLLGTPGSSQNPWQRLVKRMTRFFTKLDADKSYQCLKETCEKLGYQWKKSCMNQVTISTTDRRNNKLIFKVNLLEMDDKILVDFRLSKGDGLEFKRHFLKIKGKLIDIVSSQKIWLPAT
The settings on record: at 1 µM.

In assay [12] the target is T5, Serine/threonine-protein kinase Chk1 (Homo sapiens). The settings on record: at 10 µM.
In assay [13] the target is Serine/threonine-protein kinase Chk2 (Homo sapiens) (UniProt O96017). The following applies: at 1 µM.
Chain of Serine/threonine-protein kinase Chk2 (Homo sapiens) (O96017 whole entry): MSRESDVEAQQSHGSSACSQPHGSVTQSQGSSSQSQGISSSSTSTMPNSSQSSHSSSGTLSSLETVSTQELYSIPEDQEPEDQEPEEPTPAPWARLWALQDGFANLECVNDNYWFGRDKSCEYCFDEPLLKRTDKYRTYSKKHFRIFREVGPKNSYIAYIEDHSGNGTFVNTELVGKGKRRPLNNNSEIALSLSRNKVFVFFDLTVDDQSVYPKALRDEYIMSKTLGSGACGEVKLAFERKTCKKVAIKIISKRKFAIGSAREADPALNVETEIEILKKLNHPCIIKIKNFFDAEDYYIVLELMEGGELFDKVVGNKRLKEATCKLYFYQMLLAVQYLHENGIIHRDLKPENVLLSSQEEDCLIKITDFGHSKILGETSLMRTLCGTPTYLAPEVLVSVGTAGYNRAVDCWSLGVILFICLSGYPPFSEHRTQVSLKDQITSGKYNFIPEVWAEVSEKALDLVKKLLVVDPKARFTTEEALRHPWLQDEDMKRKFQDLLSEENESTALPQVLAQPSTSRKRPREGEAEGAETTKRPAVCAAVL
Assay [14] has the same target. The settings on record: at 10 µM.
Assay [15] has as its target Casein kinase I isoform gamma-1 (Homo sapiens) (UniProt Q9HCP0). The settings on record: at 1 µM.
The target is the same in assay [16]. The following applies: at 10 µM.
For assay [17], the target named is Casein kinase I isoform delta (Homo sapiens) (UniProt P48730). The settings on record: at 1 µM.
Chain of Casein kinase I isoform delta (Homo sapiens) (P48730 whole entry, looked up, canonical isoform): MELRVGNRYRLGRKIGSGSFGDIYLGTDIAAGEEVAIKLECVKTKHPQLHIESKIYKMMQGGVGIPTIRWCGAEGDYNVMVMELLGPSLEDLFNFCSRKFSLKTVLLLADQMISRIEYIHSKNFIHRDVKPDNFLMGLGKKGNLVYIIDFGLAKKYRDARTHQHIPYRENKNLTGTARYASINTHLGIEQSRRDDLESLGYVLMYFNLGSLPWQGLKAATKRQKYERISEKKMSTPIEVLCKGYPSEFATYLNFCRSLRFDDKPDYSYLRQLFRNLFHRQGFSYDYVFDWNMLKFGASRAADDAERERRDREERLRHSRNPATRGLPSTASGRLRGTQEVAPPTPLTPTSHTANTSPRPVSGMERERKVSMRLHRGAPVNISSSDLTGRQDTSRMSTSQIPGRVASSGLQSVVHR
For assay [18] the target is unchanged. The settings on record: at 10 µM.
Assay [19] has as its target T6, CDK3/cyclin E (Homo sapiens) (UniProt P24864+O96020+Q00526). The following applies: at 1 µM.
Assay [20] deals with T6, CDK3/cyclin E (Homo sapiens). The settings on record: at 10 µM.

Chain of Casein kinase I isoform gamma-1 (Homo sapiens) (Q9HCP0 whole entry, looked up, canonical isoform): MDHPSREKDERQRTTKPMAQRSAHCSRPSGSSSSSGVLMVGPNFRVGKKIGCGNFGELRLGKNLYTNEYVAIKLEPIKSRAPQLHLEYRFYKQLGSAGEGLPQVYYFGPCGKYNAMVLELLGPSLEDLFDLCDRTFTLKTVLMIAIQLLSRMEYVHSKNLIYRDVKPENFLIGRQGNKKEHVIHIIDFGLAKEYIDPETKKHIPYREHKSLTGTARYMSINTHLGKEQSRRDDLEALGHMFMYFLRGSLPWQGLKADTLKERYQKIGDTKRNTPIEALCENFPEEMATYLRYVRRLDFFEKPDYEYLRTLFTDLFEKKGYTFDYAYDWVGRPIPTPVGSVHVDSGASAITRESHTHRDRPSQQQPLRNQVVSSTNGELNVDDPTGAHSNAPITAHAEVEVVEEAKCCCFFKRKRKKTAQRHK
T1 sequence (Q00535 whole entry): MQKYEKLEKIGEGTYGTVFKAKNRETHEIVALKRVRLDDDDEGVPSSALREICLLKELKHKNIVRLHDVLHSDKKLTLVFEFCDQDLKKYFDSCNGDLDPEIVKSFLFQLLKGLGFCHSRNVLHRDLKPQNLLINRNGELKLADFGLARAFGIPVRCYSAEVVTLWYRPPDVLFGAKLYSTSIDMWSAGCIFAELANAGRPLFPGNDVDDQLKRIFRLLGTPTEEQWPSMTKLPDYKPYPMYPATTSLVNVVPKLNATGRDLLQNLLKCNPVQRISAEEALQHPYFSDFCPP
T1 sequence (Q15078 99-307 partner limits assumed): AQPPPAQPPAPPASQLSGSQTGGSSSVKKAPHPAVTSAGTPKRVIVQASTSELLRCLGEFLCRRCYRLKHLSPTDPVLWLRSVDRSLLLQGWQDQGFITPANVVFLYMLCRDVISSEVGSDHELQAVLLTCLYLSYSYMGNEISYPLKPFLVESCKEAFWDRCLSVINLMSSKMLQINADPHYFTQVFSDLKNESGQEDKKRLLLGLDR
T6 sequence (O96020 whole entry, looked up): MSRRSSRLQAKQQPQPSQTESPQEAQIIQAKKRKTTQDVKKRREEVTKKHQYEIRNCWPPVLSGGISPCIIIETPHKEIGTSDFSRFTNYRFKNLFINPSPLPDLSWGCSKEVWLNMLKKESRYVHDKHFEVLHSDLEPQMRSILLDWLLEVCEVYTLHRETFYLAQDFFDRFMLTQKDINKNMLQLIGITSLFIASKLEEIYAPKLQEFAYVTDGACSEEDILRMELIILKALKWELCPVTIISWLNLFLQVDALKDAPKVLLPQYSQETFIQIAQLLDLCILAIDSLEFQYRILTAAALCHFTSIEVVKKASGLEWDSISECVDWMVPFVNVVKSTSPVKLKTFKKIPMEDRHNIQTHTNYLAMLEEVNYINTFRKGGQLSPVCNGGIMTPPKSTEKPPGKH
T6 sequence (P24864 whole entry, looked up): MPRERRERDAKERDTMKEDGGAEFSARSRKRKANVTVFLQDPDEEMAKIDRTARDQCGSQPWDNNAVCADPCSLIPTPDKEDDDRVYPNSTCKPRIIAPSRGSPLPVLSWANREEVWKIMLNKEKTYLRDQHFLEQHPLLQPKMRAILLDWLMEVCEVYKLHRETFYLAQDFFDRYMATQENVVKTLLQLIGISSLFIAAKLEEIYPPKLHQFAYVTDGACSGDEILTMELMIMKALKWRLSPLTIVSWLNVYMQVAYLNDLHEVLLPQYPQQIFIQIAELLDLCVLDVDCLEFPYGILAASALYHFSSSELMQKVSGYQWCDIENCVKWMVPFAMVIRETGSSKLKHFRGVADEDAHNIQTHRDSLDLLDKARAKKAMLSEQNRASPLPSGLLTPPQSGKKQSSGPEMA
T6 sequence (Q00526 whole entry, looked up): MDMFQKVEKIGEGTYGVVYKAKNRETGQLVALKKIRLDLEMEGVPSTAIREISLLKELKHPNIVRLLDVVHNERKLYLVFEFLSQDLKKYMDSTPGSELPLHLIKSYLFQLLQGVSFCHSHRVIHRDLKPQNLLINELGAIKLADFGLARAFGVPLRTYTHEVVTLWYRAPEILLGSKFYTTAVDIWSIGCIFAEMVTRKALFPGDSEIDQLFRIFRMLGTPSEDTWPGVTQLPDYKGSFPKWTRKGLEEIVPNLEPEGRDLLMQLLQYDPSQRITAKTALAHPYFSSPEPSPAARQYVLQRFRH

`CCN(CC)CCNC(=O)c1c(C)[nH]c(/C=C2\C(=O)Nc3ccc(Cl)cc32)c1C`: the residual activity in assay [1] is 77%; in assay [2], 22%; in assay [3], 72%; in assay [4], 28%; in [5] it was 70%; in assay [6], 13%. For the same compound, the residual activity in [7] was determined as 15%; in assay [8] it was 2%; in assay [9], 48%; in assay [10] it was 13%; in assay [11], 24%; in assay [12] it was 3%. The residual activity in assay [13] turned out to be 6%; in assay [14] it was 1%; in assay [15] it was 64%; in assay [16], 14%; in assay [17], 23%; in [18] it was 5%.

In the case of `O=C(Nc1nc2ccccc2n1CCN1CCOCC1)c1cccc([N+](=O)[O-])c1`, the residual activity in assay [5] worked out at 88%; in assay [6], 88%; in [7], 75%; in [8] it was 77%; in assay [9], 41%; in assay [10], 58%. Moreover, the residual activity in [11] was found to be 85%; in assay [13] it was 79%; in [14], 67%; in assay [15], 58%; in assay [16] it was 67%; in assay [17], 64%. Moreover, the residual activity in [18] came to 62%.

Regarding `O=C1Cc2c([nH]c3ccc(Br)cc23)-c2ccccc2N1`, the residual activity in [19] was determined as 54%; in assay [20] it was 9%; in assay [3], 47%; in assay [4], 9%; in [5], 78%; in assay [6], 30%. Moreover, the residual activity in [7] worked out at 91%; in assay [8] it was 80%; in [11] it was 77%; in assay [12], 53%; in assay [16] it was 71%; in [17] it was 80%. Further, in [18], the residual activity worked out at 68%.

As for `COc1ccc(-c2cnc3c(-c4ccsc4)cnn3c2)cc1`, the residual activity in [19] was 85%; in assay [2], 88%; in assay [3] it was 85%; in [5], 85%; in assay [6], 96%; in assay [7], 90%. In addition, the residual activity in [11] was determined as 87%; in assay [12] it was 95%; in assay [15] it was 98%; in [16], 92%.

Consider `CCCCc1c(-c2ccc(O)cc2)[nH]c2nccnc12`, for which the residual activity in assay [19] was 29%; in assay [20] it was 6%; in assay [5], 89%; in assay [6], 33%; in [7] it was 78%; in assay [8], 51%. In addition, the residual activity in assay [9] was 7%; in assay [10], 7%; in assay [11], 91%; in [12], 100%; in [13] it was 31%; in [14] it was 10%. For the same compound, the residual activity worked out at 75% in assay [15], 61% in [16], 81% in assay [17] and 52% in [18].

With `O=C(Nc1ccc(Cl)cc1)c1ccccc1NCc1ccncc1`, the residual activity in [5] was 102%; in assay [6], 102%; in [8] it was 124%.

Regarding `CC(C)[C@H](CO)Nc1nc(Nc2cc(N)cc(Cl)c2)c2ncn(C(C)C)c2n1`, the residual activity amounted to 20% in assay [3]; 2% in [4]; 43% in assay [7]; 6% in [8]; 67% in [13]; 30% in [14]. Also, the values for the residual activity in [17] and in assay [18] were 74% and 26%, respectively.

For `CC(C)(C)c1nc2c3ccc(F)cc3c3c(=O)[nH]ccc3c2[nH]1`, the residual activity in assay [20] was determined as 54%; in [5], 71%; in assay [6] it was 50%; in assay [7] it was 69%; in assay [11], 37%; in [12], 24%. Also, the values for the residual activity in assay [13] and in assay [14] were 2% and 1%, respectively.

With `O=C1Nc2ccccc2/C1=C\c1c(Cl)[nH]c2ccccc12`, the residual activity in assay [20] stood at 55%; in [2], 40%; in assay [4] it was 40%; in [6], 32%; in assay [8], 59%; in assay [9], 80%. Further, the residual activity in assay [10] was 34%; in [13], 75%; in assay [14], 41%; in assay [17], 85%; in assay [18], 51%.

On to `N#Cc1c(NC(=O)c2cccc3ccccc23)sc2c1CCCC2`, for which the residual activity came out at 90% in assay [6]; 99% in assay [9]; 100% in assay [10]; 76% in assay [14]; 83% in [17]; 77% in [18].

In the case of `Cn1c2ccccc2c2c3c(c4c5ccccc5n(CCC#N)c4c21)CNC3=O`, the residual activity in [1] was found to be 5%; in assay [2] it was 4%; in assay [3], 3%; in assay [4] it was 6%; in assay [5], 48%; in assay [6], 38%. Also, the residual activity in assay [7] is 74%; in [8] it was 79%; in assay [10] it was 36%; in assay [11], 2%; in assay [12], 0%; in assay [13] it was 25%. Also, the residual activity was determined as 15% in [14], 70% in [17] and 48% in assay [18].

As to `CN([C@@H](Cc1ccc(OS(=O)(=O)c2cccc3cnccc23)cc1)C(=O)N1CCN(c2ccccc2)CC1)S(=O)(=O)c1cccc2cnccc12`, the residual activity in assay [14] amounted to 79%; in [16], 73%.

In the case of `CCOc1nc(NC(=O)Cc2cc(OC)ccc2OC)cc(N)c1C#N`, the residual activity in assay [19] was determined as 82%; in [5], 100%.

Consider `COc1cc2nccc(Oc3ccc(NC(=O)Nc4cc(C)on4)c(Cl)c3)c2cc1OC`, for which the residual activity in assay [5] is 96%; in assay [6] it was 99%; in assay [7], 99%; in [8], 107%; in assay [10], 72%; in assay [13], 79%. The residual activity in [14] was 30%.

Turning to `O=C1Cc2c([nH]c3ccc([N+](=O)[O-])cc23)-c2ccccc2N1`, the residual activity was 6% in assay [20]; 9% in assay [1]; 6% in [2]; 6% in [3]; 6% in [4]; 60% in assay [5]. Besides, the residual activity in assay [6] turned out to be 26%; in [9], 1%; in [10], 2%; in assay [11] it was 39%; in assay [13] it was 3%; in assay [14] it was 1%.

`O=S(=O)(c1cccc2cnccc12)N1CCCNCC1`: the residual activity turned out to be 81% in assay [9]; 29% in [10]; 54% in [14]; 124% in [15]; 100% in [16].

With `CCOC(=O)c1c(C)[nH]c(/C=C2\C(=O)Nc3ccccc32)c1C`, the residual activity in [19] was 100%; in [20] it was 90%; in [5] it was 93%; in assay [6], 95%; in [11] it was 90%; in assay [12] it was 92%. For the same compound, the residual activity in assay [13] worked out at 45%; in assay [14], 34%; in assay [15], 88%; in [16] it was 81%; in assay [17], 77%; in [18], 62%.

As to `NCCNc1ncc(C(N)=O)c(Nc2cccc(C(F)(F)F)c2)n1`, the residual activity amounted to 77% in assay [1]; 25% in assay [2]; 70% in [3]; 33% in [4]; 78% in assay [7]; 49% in assay [8]. The residual activity in assay [9] amounted to 73%; in assay [10], 21%; in [11], 66%; in [12] it was 27%; in [13], 15%; in [14] it was 2%. Further, the residual activity in assay [17] turned out to be 79%; in [18], 58%.

`Fc1ccc(-c2nc3n(c2-c2ccncc2)CCS3)cc1`: the residual activity stood at 124% in assay [5]; 92% in assay [13]; 88% in [14]; 86% in assay [15]; 28% in assay [16]; 3% in assay [17]. Besides, in [18], the residual activity was 1%.

For the compound `COc1ccc(Cl)cc1NC(=O)Nc1cc(C)nc2ccccc12`, the residual activity in assay [19] stood at 93%; in assay [20], 91%; in assay [4], 77%; in assay [5] it was 95%; in assay [6], 83%; in [7], 80%. Besides, the residual activity in assay [8] stood at 90%; in assay [11], 86%; in assay [12] it was 81%; in assay [13], 85%; in assay [15], 94%; in assay [16], 100%.

As to `COc1ccc(CNC(=O)Nc2ncc([N+](=O)[O-])s2)cc1`, the residual activity is 68% in assay [19]; 26% in [20]; 69% in assay [8]; 5% in [10]; 77% in [14].

Consider `NC(=O)c1cccc(-c2cc(Nc3ccc(OC(F)(F)F)cc3)ncn2)c1`, for which the residual activity is 93% in assay [1]; 65% in assay [2]; 91% in assay [8]; 69% in assay [10]; 99% in [11]; 96% in assay [12]. The residual activity is 95% in assay [13]; 87% in assay [14]; 94% in assay [15]; 63% in assay [16]; 90% in assay [17]; 74% in assay [18].

As for `CCN1/C(=C/C(C)=O)Sc2ccc(OC)cc21`, the residual activity in assay [19] came to 82%; in assay [20] it was 80%; in assay [4], 71%; in assay [7], 82%; in assay [8], 81%; in assay [15], 69%. Moreover, the residual activity was found to be 21% in [16], 29% in [17] and 4% in [18].
